AmpC inh no detg = AmpC beta-lactamase inhibition without detergent; P00811; AmpC nitrocefin hydrolysis, absorbance 480 nm, 0.0001% Triton; Potency, µM (highest dose often 57.1 µM), inactives show at the highest dose activity change, negative = inhibition, usual class: inhibitors; 330,000 compounds, 0.52% hits; AID 485341;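 also: plate controls were no compound for no effect and no enzyme for full effect; nearly all actives have a fitted effect of over 20% in size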
Target sequence (P00811 whole entry, looked up): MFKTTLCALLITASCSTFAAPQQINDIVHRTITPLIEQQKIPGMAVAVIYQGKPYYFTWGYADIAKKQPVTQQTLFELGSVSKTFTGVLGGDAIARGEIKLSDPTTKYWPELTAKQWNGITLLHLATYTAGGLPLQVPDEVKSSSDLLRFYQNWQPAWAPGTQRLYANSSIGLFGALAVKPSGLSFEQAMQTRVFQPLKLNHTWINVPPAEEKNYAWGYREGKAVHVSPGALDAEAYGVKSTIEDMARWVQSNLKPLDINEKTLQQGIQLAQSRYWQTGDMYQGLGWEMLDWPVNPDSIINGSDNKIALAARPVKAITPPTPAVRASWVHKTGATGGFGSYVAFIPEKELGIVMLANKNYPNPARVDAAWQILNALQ
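20 mM phosphate pH 7.0 + 0.01% (detergent screen) or 0.0001% Triton X-100; 5.3 nM AmpC reagent; cpd preinc 15 min RT; nitrocefin (800 uM stock) to start; A480 q20 s × 4 min; Activity was normalised to no-enzyme and no-compound control wells.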
TbPYK inhibitor = T. brucei pyruvate kinase inhibition | Potency, µM (titrated, usually from 76.8 µM), for the others: at the top dose activity, negative = inhibition, actives largely listed as inhibitors | Q57TT1 | TbPYK enzyme, Kinase-Glo Plus ATP luminescence, 45 min | 410,000 compounds, 0.12% hits | AID 624173; also: % is scaled to controls: 0 for no effect and ±100 for the full control effect; nearly all actives have a fitted effect of over 50% in size
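TbPYK + substrate in 50 mM TEA pH 7.2, 100 mM KCl, 10 mM MgCl2, 0.05% BSA, 0.01% Tween-20; cpd pinned; ADP 130 uM final; 45 min RT; Kinase-Glo Plus 10 min; luminescence endpoint.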
RE007 growth inh = less growth of the S. pombe RE007 Vpr strain | S. pombe RE007 Vpr strain, BacTiter-Glo ATP luminescence, 24 h | Potency, µM (highest dose often 92.2 µM), for inactives: at the highest dose activity change, negative = less growth, usual class: inhibitors | 360,000 compounds, 0.21% hits; active = well fitted falling curve with a large enough effect; inconclusive = small, poorly fitted or top-dose-only effect; inactive = no such curve, though single readings can be large or run the other way; also: % is scaled to controls: 0 for no effect and ±100 for the full control effect; nearly all actives have a fitted effect of over 50% in size
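Fission yeast strain RE007, carrying one chromosomally integrated HIV-1 vpr copy, was seeded at OD 0.01 in PMG+AL medium with 23 nL pinned compound. After 24 h at 30 °C and 99% humidity, viability was read by BacTiter-Glo luminescence.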
SARS PLP yeast = inhibitors of SARS-CoV papain-like protease in yeast | Potency, µM (highest dose often 32.9 µM), for the others: at the highest dose activity, positive = growth rescue, most hits filed as activators | AID 485353 | 330,000 compounds, 0.19% hits | S. cerevisiae expressing SARS-CoV PLpro, growth rescue; calls by dose curve; also: 0% is about no effect; nearly all actives have a fitted effect of over 55% in size
Sm TGR block = inhibitors of Schistosoma mansoni thioredoxin glutathione reductase; Q962Y6; purified TGR, DTNB reduction, TNB absorbance 405 nm; Potency, µM (doses to about 114 µM), without a hit: top-dose activity change, negative = inhibition, actives largely listed as inhibitors; 360,000 compounds, 3% hits; AID 485364; also: % is scaled to controls: 0 for no effect and ±100 for the full control effect; nearly all actives have a fitted effect of over 60% in size
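TGR 20 nM + NADPH 100 uM (dispensed conc.), cpd preinc 15 min RT; start with NADPH (500 uM addition) then DTNB (15 mM addition). Kinetic TNB absorbance, 405 nm filter. Four-parameter Hill fit across titration.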
AmpC inh detg = AmpC beta-lactamase inhibition with detergent present; AmpC hydrolysis of nitrocefin, absorbance 480 nm, 0.01% Triton; 370,000 compounds, 0.041% hits; P00811; Potency, µM (titrated, usually from 114 µM), for the others: at the highest dose activity change, negative = inhibition, actives largely listed as inhibitors; AID 485294;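 also: 0% = no-compound wells and -100% = no-enzyme wells; nearly all actives have a fitted effect of over 25% in size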
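AmpC (5.3 nM in the dispensed reagent) in 20 mM phosphate pH 7.0 with 0.01% (detergent screen) or 0.0001% Triton X-100 was preincubated with compounds for 15 min at room temperature. Nitrocefin was then added from an 800 uM solution, and hydrolysis was followed at 480 nm.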
* marks the source's active call; other numbers are inactive results; [ ] = dose if it differs, or a comment. An excerpt weighted towards active compounds, which were near 3.3% of everything screened. Unless noted, calls follow the shape of the dose curve; as a rule, active = well fitted curve in the direction sought with a large enough effect; inconclusive = small, poorly fitted or top-dose-only effect, or another doubt; inactive = no such curve, though single readings can be large; an effect the other way counts as inactive or inconclusive. Potency is read from the fitted curve at half-maximal effect.

For COc1ccc(/C=C(\NC(=O)c2ccccc2)C(=O)NC2CCCCC2)cc1 the results were TbPYK inhibitor 9%, Sm TGR block -6% and AmpC inh detg -1%.
For c1ccc(CCn2nnnc2CN2CCc3ccccc32)cc1 the results were AmpC inh no detg -6%, TbPYK inhibitor 5%, RE007 growth inh 7%, SARS PLP yeast -4%, Sm TGR block 13µM* and AmpC inh detg 5%.
`CN1C(=O)C(O)(CC(=O)/C=C/c2ccco2)c2cc(Br)ccc21` (stereo not given) gave AmpC inh no detg -19%, TbPYK inhibitor -22%, RE007 growth inh 5%, SARS PLP yeast 0%, Sm TGR block 18µM* and AmpC inh detg -6%.
Screening CCC(=O)N1CCN(c2cc(C)ccc2C)CC1 returned AmpC inh no detg -3%, TbPYK inhibitor -7%, RE007 growth inh -1%, SARS PLP yeast 1%, Sm TGR block 2% and AmpC inh detg 4%.
For Cn1ccnc1Sc1cc(NCCCO)c([N+](=O)[O-])c2nonc12 the results were AmpC inh no detg -26%, TbPYK inhibitor inconclusive, RE007 growth inh -1%, SARS PLP yeast -9%, Sm TGR block 0.71µM* and AmpC inh detg -1%.
Screening COc1cccc(CNc2nccn(-c3cc(C)cc(C)c3)c2=O)c1 returned TbPYK inhibitor 2%, Sm TGR block 3% and AmpC inh detg 4%.
`Cc1cccc(C2CC(c3ccc(Cl)cc3)Nc3nc(N)nn32)c1` (stereo not given) gave AmpC inh no detg 3.5µM*, TbPYK inhibitor -3%, RE007 growth inh 1%, SARS PLP yeast -1%, Sm TGR block -6% and AmpC inh detg inconclusive.
For COC(=O)CCCC1=CC2=C(c3ccccc3)C(=O)C(C)(OC(=O)C3CCCC3)C(=O)C2=CN1C1CCCCC1 (stereo not given) the results were AmpC inh no detg 155%, TbPYK inhibitor -2%, RE007 growth inh 1%, SARS PLP yeast 2%, Sm TGR block 20µM* and AmpC inh detg 1%.
CC(C)OC(=O)c1c(NC(=O)C2c3ccccc3Oc3ccccc32)sc2c1CCCC2 was read as TbPYK inhibitor -6%, Sm TGR block 7% and AmpC inh detg 28%.
For COc1cc(OC)c2c(c1O)OC(c1ccccc1)CC2=O (stereo not given) the results were AmpC inh no detg -26%, TbPYK inhibitor -12%, RE007 growth inh -5%, SARS PLP yeast 1%, Sm TGR block 50µM* and AmpC inh detg 4%.
Clc1ccccc1CN1CCN(/N=C/C=C\c2ccco2)CC1 was read as AmpC inh no detg -5%, TbPYK inhibitor -8%, RE007 growth inh -11%, SARS PLP yeast 1%, Sm TGR block 50µM* and AmpC inh detg 0%.
Cc1cc(/C=C2\C(=O)NC(=O)N(c3ccc(Cl)cc3)C2=O)c(C)n1-c1cccc(C(=O)O)c1 was read as AmpC inh no detg -28%, TbPYK inhibitor -7%, RE007 growth inh 8%, SARS PLP yeast 3%, Sm TGR block 7.1µM* and AmpC inh detg -1%.
`COc1cccc2cc(C(=O)CS(=O)(=O)c3ccc(Cl)cc3)c(=O)oc12` gave AmpC inh no detg 16µM*, TbPYK inhibitor 0%, RE007 growth inh 28%, SARS PLP yeast -1%, Sm TGR block inconclusive and AmpC inh detg 4%.
Screening CC1Cc2ccccc2N1S(=O)(=O)c1cnc(Cl)c(Br)c1 (stereo not given) returned AmpC inh no detg -10%, TbPYK inhibitor 7%, RE007 growth inh 5%, SARS PLP yeast 0%, Sm TGR block 7.9µM* and AmpC inh detg 1%.
COc1cccc(/C=N/Nc2ccc([N+](=O)[O-])cc2)c1O was read as AmpC inh no detg 49%, TbPYK inhibitor 0%, RE007 growth inh 11%, SARS PLP yeast -4%, Sm TGR block 4% and AmpC inh detg -5%.
For Cc1cccc(N=C2NC(=O)/C(=C/C=C/c3ccco3)S2)c1 the results were AmpC inh no detg 28µM*, TbPYK inhibitor 1%, RE007 growth inh -26%, SARS PLP yeast -14%, Sm TGR block 40µM* and AmpC inh detg -14%.
Screening c1coc(CNc2nc3nonc3nc2NCc2ccco2)c1 returned AmpC inh no detg -58%, TbPYK inhibitor 0%, RE007 growth inh 17%, SARS PLP yeast -2%, Sm TGR block 50µM* and AmpC inh detg 2%.
Screening O=C(Nc1cc(Sc2nc3ccccc3s2)cc([N+](=O)[O-])c1)c1ccccc1F returned AmpC inh no detg inconclusive, TbPYK inhibitor -5%, RE007 growth inh -5%, SARS PLP yeast inconclusive, Sm TGR block -27% and AmpC inh detg -1%.
`CCOc1ccc(NC(=O)N(Cc2cn(CC)c3ccccc23)C2CCCCCC2)cc1` gave TbPYK inhibitor 4%, Sm TGR block 1% and AmpC inh detg 0%.
For Cc1csc(NC(=O)C2CSC3(C)CCC(=O)N23)n1 (stereo not given) the results were AmpC inh no detg -17%, TbPYK inhibitor -1%, RE007 growth inh -3%, SARS PLP yeast 1%, Sm TGR block -21% and AmpC inh detg -4%.
For COCCN1C(=O)c2oc3ccccc3c(=O)c2C1c1ccc(C(=O)OC)cc1 (stereo not given) the results were AmpC inh no detg -11%, TbPYK inhibitor -1%, RE007 growth inh -3%, SARS PLP yeast 4%, Sm TGR block 0% and AmpC inh detg inconclusive.
Screening CCOC(=O)c1c(NS(=O)(=O)Cc2ccccc2)sc2c1CCCC2 returned AmpC inh no detg -36%, TbPYK inhibitor -2%, RE007 growth inh -2%, SARS PLP yeast -2%, Sm TGR block -34% and AmpC inh detg -12%.
`COc1ccc(-c2cc(C(F)(F)F)n3nc(C(=O)Nc4cccc(C(F)(F)F)c4)c(Br)c3n2)cc1` gave TbPYK inhibitor 1%, Sm TGR block -2% and AmpC inh detg 14%.
`Cc1ccc(-c2cc(C(=O)Nc3nccs3)c3ccccc3n2)o1` gave AmpC inh no detg -18%, TbPYK inhibitor -25%, RE007 growth inh inconclusive, SARS PLP yeast -54%, Sm TGR block 7.1µM* and AmpC inh detg -6%.
For CCN(CC)CCN1C(=O)C(=O)/C(=C(/O)c2ccc(OC)cc2)C1c1cccs1 (stereo not given) the results were AmpC inh no detg 17%, SARS PLP yeast 4%, Sm TGR block 45µM* and AmpC inh detg inconclusive.
For S=C(SSC(=S)N1CCOCC1)N1CCOCC1 the results were TbPYK inhibitor 3.2µM* and RE007 growth inh 1%[18.4 µM].

Screening results: PubChem, National Center for Advancing Translational Sciences (NCATS)
